# Reference: PubChem BioAssay AID1159580 (chemical genetic matrix, 2015)
# In all, about 5,500 compounds went through this assay and about 2,000 (36%) were called active. Another 18% or so got no clear call; they are omitted. Some of the results follow. A number with no mark means an inactive call. No stated cut-off is given here; in the data, active means normalized growth mostly below about 0.91 (no sharp cut-off); inconclusive means no clear call, values can overlap the other calls; inactive means mostly above about 0.92.
# Experiment: chemical genetic growth profiling, strain panel (AID 1159580);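 further: tested at 20 µM; growth read once vehicle control cultures reached saturation at 30 °C; 1 = growth at the plate median or of vehicle wells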
# Details: S. cerevisiae deletion strains, growth OD
# [1] = locus YAR019C, strain CDC15, stronger effect = lower value
# [2] = locus YBL105C, strain PKC1, stronger effect = lower value
# [3] = locus YBR135W, strain CKS1, stronger effect = lower value
# [4] = locus YBR136W, strain MEC1, stronger effect = lower value
# [5] = locus YBR160W, strain CDC28, stronger effect = lower value
# [6] = locus YDL017W, strain CDC7, stronger effect = lower value
# [7] = locus YDL028C, strain MPS1, stronger effect = lower value
# [8] = locus YDL101C, strain DUN1, stronger effect = lower value
# [9] = locus YDL108W, strain KIN28, stronger effect = lower value
# [10] = locus YDL132W, strain cdc53, stronger effect = lower value
# [11] = locus YDL214C, strain PRR2, stronger effect = lower value
# [12] = locus YDR052C, strain DBF4, stronger effect = lower value
# [13] = locus YDR054C, strain cdc34, stronger effect = lower value
# [14] = locus YDR226W, strain ADK1, stronger effect = lower value
# [15] = locus YDR477W, strain SNF1, stronger effect = lower value
# [16] = locus YER123W, strain YCK3, stronger effect = lower value
# [17] = locus YER133W, strain GLC7, stronger effect = lower value
# [18] = locus YFL009W, strain cdc4, stronger effect = lower value
# [19] = locus YFL029C, strain CAK1, stronger effect = lower value
# [20] = locus YFR003C, strain YPI1, stronger effect = lower value
# [21] = locus YFR019W, strain FAB1, stronger effect = lower value
# [22] = locus YFR028C, strain CDC14, stronger effect = lower value
# [23] = locus YGR040W, strain KSS1, stronger effect = lower value
# [24] = locus YGR052W, strain FMP48, stronger effect = lower value
# [25] = locus YGR092W, strain DBF2, stronger effect = lower value
# [26] = locus YHR030C, strain SLT2, stronger effect = lower value
# [27] = locus YHR079C, strain IRE1, stronger effect = lower value
# [28] = locus YHR082C, strain KSP1, stronger effect = lower value
# [29] = locus YHR205W, strain SCH9, stronger effect = lower value
# [30] = locus YIL147C, strain SLN1, stronger effect = lower value
# [31] = locus YJL095W, strain BCK1, stronger effect = lower value
# [32] = locus YJL128C, strain PBS2, stronger effect = lower value
# [33] = locus YJL157C, strain FAR1, stronger effect = lower value
# [34] = locus YJR016C, strain ILV3, stronger effect = lower value
# [35] = locus YJR066W, strain TOR1 (second series), stronger effect = lower value
# [36] = locus YJR066W, strain TOR1, stronger effect = lower value
# [37] = locus YKL048C, strain ELM1, stronger effect = lower value
# [38] = locus YKL067W, strain YNK1, stronger effect = lower value
# [39] = locus YKL101W, strain HSL1, stronger effect = lower value
# [40] = locus YKL193C, strain SDS22, stronger effect = lower value
# [41] = locus YKL203C, strain TOR2, stronger effect = lower value
# [42] = locus YLR113W, strain HOG1, stronger effect = lower value
# [43] = locus YLR133W, strain CKI1, stronger effect = lower value
# [44] = locus YLR403W, strain SFP1, stronger effect = lower value
# [45] = locus YML070W, strain DAK1, stronger effect = lower value
# [46] = locus YMR001C, strain CDC5, stronger effect = lower value
# [47] = locus YMR205C, strain PFK2 (second series), stronger effect = lower value
# [48] = locus YMR277W, strain FCP1, stronger effect = lower value
# [49] = locus YNL006W, strain LST8, stronger effect = lower value
# [50] = locus YNL020C, strain ARK1, stronger effect = lower value
# [51] = locus YNL161W, strain CBK1, stronger effect = lower value
# [52] = locus YNL183C, strain NPR1, stronger effect = lower value
# [53] = locus YNL207W, strain RIO2, stronger effect = lower value
# [54] = locus YNL222W, strain SSU72, stronger effect = lower value
# [55] = locus YNL307C, strain MCK1 (second series), stronger effect = lower value
# [56] = locus YOL078W, strain AVO1, stronger effect = lower value
# [57] = locus YOL136C, strain PFK27, stronger effect = lower value
# [58] = locus YOR061W, strain CKA2, stronger effect = lower value
# [59] = locus YOR119C, strain RIO1, stronger effect = lower value
# [60] = locus YOR231W, strain MKK1, stronger effect = lower value
# [61] = locus YOR329C, strain SCD5, stronger effect = lower value
# [62] = locus YPL031C, strain PHO85, stronger effect = lower value
# [63] = locus YPL153C, strain RAD53, stronger effect = lower value
# [64] = locus YPL204W, strain HRR25, stronger effect = lower value
# [65] = locus YPL209C, strain IPL1, stronger effect = lower value
# [66] = locus YPL256C, strain CLN2, stronger effect = lower value
# [67] = locus YPR025C, strain CCL1, stronger effect = lower value
# [68] = locus YPR106W, strain ISR1, stronger effect = lower value
# [69] = locus YPR111W, strain DBF20, stronger effect = lower value
# [70] = strain NNK1, stronger effect = lower value
# [71] = strain TSCII, stronger effect = lower value
smiles,measurement,setting,value
Cc1nc(-c2ccccn2)nc(N(C)Cc2ccccc2)c1Cl,normalized growth,[1],0.951
same,normalized growth,[2],0.961
same,normalized growth,[3],0.967
same,normalized growth,[4],0.955
same,normalized growth,[5],0.968
same,normalized growth,[6],0.962
same,normalized growth,[7],0.956
same,normalized growth,[8],0.962
same,normalized growth,[9],0.951
same,normalized growth,[10],0.961
same,normalized growth,[11],0.997
same,normalized growth,[12],0.965
same,normalized growth,[13],0.948
same,normalized growth,[14],0.956
same,normalized growth,[15],0.971
same,normalized growth,[16],0.93
same,normalized growth,[17],0.975
same,normalized growth,[18],0.953
same,normalized growth,[19],0.94
same,normalized growth,[20],0.963
same,normalized growth,[21],1
same,normalized growth,[22],0.976
same,normalized growth,[23],0.964
same,normalized growth,[24],1.04
same,normalized growth,[25],0.863
same,normalized growth,[26],0.932
same,normalized growth,[27],0.95
same,normalized growth,[28],0.998
same,normalized growth,[29],0.954
same,normalized growth,[30],0.952
same,normalized growth,[31],0.966
same,normalized growth,[32],0.973
same,normalized growth,[33],0.972
same,normalized growth,[34],0.969
same,normalized growth,[35],0.958
same,normalized growth,[36],0.952
same,normalized growth,[37],0.982
same,normalized growth,[38],0.97
same,normalized growth,[39],0.945
same,normalized growth,[40],0.96
same,normalized growth,[41],1.01
same,normalized growth,[42],1
same,normalized growth,[43],0.968
same,normalized growth,[44],0.959
same,normalized growth,[45],0.966
same,normalized growth,[46],0.956
same,normalized growth,[47],0.981
same,normalized growth,[48],0.964
same,normalized growth,[49],0.975
same,normalized growth,[50],0.973
same,normalized growth,[51],0.964
same,normalized growth,[52],1
same,normalized growth,[53],0.959
same,normalized growth,[54],0.96
same,normalized growth,[55],0.922
same,normalized growth,[56],0.96
same,normalized growth,[57],0.963
same,normalized growth,[58],0.941
same,normalized growth,[59],0.991
same,normalized growth,[60],0.994
same,normalized growth,[61],0.955
same,normalized growth,[62],0.952
same,normalized growth,[63],0.943
same,normalized growth,[64],0.938
same,normalized growth,[65],0.958
same,normalized growth,[66],0.985
same,normalized growth,[67],0.963
same,normalized growth,[68],0.974
same,normalized growth,[69],0.976
same,normalized growth,[70],0.979
same,normalized growth,[71],0.953
Cc1nc(-c2ccccn2)nc(SCc2ccccc2)c1Cl,normalized growth,[1],0.946
same,normalized growth,[2],0.945
same,normalized growth,[3],0.941
same,normalized growth,[4],0.94
same,normalized growth,[5],0.954
same,normalized growth,[6],0.949
same,normalized growth,[7],0.939
same,normalized growth,[8],0.942
same,normalized growth,[9],0.94
same,normalized growth,[10],0.93
same,normalized growth,[11],0.844
same,normalized growth,[12],0.94
same,normalized growth,[13],0.922
same,normalized growth,[14],0.942
same,normalized growth,[15],0.849
same,normalized growth,[16],0.747
same,normalized growth,[17],0.826
same,normalized growth,[18],0.935
same,normalized growth,[19],0.935
same,normalized growth,[20],0.943
same,normalized growth,[21],0.887
same,normalized growth,[22],0.94
same,normalized growth,[23],0.829
same,normalized growth,[24],0.853
same,normalized growth,[25],0.705
same,normalized growth,[26],0.843 (active)
same,normalized growth,[27],0.766
same,normalized growth,[28],0.849
same,normalized growth,[29],0.86
same,normalized growth,[30],0.935
same,normalized growth,[31],0.862
same,normalized growth,[32],0.927
same,normalized growth,[33],0.798
same,normalized growth,[34],0.936
same,normalized growth,[35],0.786
same,normalized growth,[36],0.792
same,normalized growth,[37],0.96
same,normalized growth,[38],0.849
same,normalized growth,[39],0.875
same,normalized growth,[40],0.937
same,normalized growth,[41],0.869
same,normalized growth,[42],0.802 (active)
same,normalized growth,[43],0.876
same,normalized growth,[44],0.772
same,normalized growth,[45],0.816
same,normalized growth,[46],0.942
same,normalized growth,[47],0.864
same,normalized growth,[48],0.941
same,normalized growth,[49],0.94
same,normalized growth,[50],0.827
same,normalized growth,[51],0.942
same,normalized growth,[52],0.826
same,normalized growth,[53],0.921
same,normalized growth,[54],0.943
same,normalized growth,[55],0.807
same,normalized growth,[56],0.938
same,normalized growth,[57],0.834
same,normalized growth,[58],0.815
same,normalized growth,[59],0.843
same,normalized growth,[60],0.819
same,normalized growth,[61],0.946
same,normalized growth,[62],0.791
same,normalized growth,[63],0.793
same,normalized growth,[64],0.834
same,normalized growth,[65],0.952
same,normalized growth,[66],0.934
same,normalized growth,[67],0.942
same,normalized growth,[68],0.95
same,normalized growth,[69],0.955
same,normalized growth,[70],0.945
same,normalized growth,[71],0.933
